# In the supplement of paper PMC6555819:
# Assays:
# Assay in all cases: PBM binding z-score (relative to random genomic background probes); higher = stronger binding; sequences stand for … in GC…GCGATTGACAGCGTAGAATGAAGG
# [1] = tested on: PPARg:RXRa DBDmut IVT, anti-RXR (DBD mutation: RXRa K156A/R161A, NR concentration 270 nM, RXRa partner concentration 90 nM)
# Summary of the method: (§1)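 The probes on custom Agilent 4×180K protein-binding microarrays were double-stranded, with 34-nt variable regions bearing direct-repeat seeds, single-nucleotide variants, half-site ablations and random human genomic background sequences. Incubation lasted 1 h with ligand-free nuclear receptor dimers in PBS pH 7.4, 2% milk, 0.02% Triton X-100, 1 mM DTT, 0.2 mg/mL BSA and 0.4 mg/ml salmon testes DNA. Antibodies against each partner (one per run) detected bound dimers, and fluorescence scans were regression-normalized. Binding z-scores take the random background probes as reference.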
# [2] = tested on: PPARg:RXRa IVT, anti-PPARg (NR concentration 270 nM, RXRa partner concentration 90 nM)
# Summary of the method: as §1
# [3] = tested on: PPARg DBDmut:RXRa IVT, anti-PPARg (DBD mutation: PPARg1 K132A/R137A, NR concentration 270 nM, RXRa partner concentration 90 nM)
# Summary of the method: as §1
# [4] = tested on: PPARg DBDmut IVT, anti-PPARg (DBD mutation: PPARg1 K132A/R137A, NR concentration 270 nM)
# Summary of the method: as §1
# [5] = tested on: PPARg homodimer (NR concentration 180 nM)
# Summary of the method: as §1
# [6] = tested on: PXR:RXRa (NR concentration 270 nM, RXRa partner concentration 90 nM)
# Summary of the method: as §1
# [7] = tested on: PXR homodimer (NR concentration 270 nM)
# Summary of the method: as §1
# [8] = tested on: RARa:RXR (NR concentration 270 nM, RXRa partner concentration 90 nM)
# Summary of the method: as §1
# [9] = tested on: RARa homodimer (NR concentration 270 nM)
# Summary of the method: as §1
# [10] = tested on: RARb:RXRa (NR concentration 270 nM, RXRa partner concentration 90 nM)
# Summary of the method: as §1
# [11] = tested on: RARb homodimer (NR concentration 270 nM)
# Summary of the method: as §1
# [12] = tested on: RARg:RXRa (NR concentration 270 nM, RXRa partner concentration 90 nM)
# Summary of the method: as §1
# [13] = tested on: RARg homodimer (NR concentration 270 nM)
# Summary of the method: as §1
# [14] = tested on: RXRa DBDmut IVT, anti-RXR (DBD mutation: RXRa K156A/R161A, NR concentration 90 nM)
# Summary of the method: as §1
# [15] = tested on: RXRa homodimer (NR concentration 180 nM)
# Summary of the method: as §1
# [16] = tested on: THRa:RXRa (NR concentration 90 nM, RXRa partner concentration 90 nM)
# Summary of the method: as §1
# [17] = tested on: THRa homodimer (NR concentration 90 nM)
# Summary of the method: as §1
# [18] = tested on: VDR homodimer (NR concentration 270 nM)
# Summary of the method: as §1
Sequence,PBM binding z-score [1],PBM binding z-score [2],PBM binding z-score [3],PBM binding z-score [4],PBM binding z-score [5],PBM binding z-score [6],PBM binding z-score [7],PBM binding z-score [8],PBM binding z-score [9],PBM binding z-score [10],PBM binding z-score [11],PBM binding z-score [12],PBM binding z-score [13],PBM binding z-score [14],PBM binding z-score [15],PBM binding z-score [16],PBM binding z-score [17],PBM binding z-score [18]
GCGACTGGGGCATCGGCAGGTTACCATAACTTAA,3.7,3.26,-0.659,-0.662,0.364,0.0639,-0.275,0.387,-0.205,0.954,1.07,1.17,0.592,-0.207,0.141,1.11,0.42,-0.113
AGAATGAGGTTAAGATCAGCGAAACAGAATACAT,1.69,2.37,1.19,0.858,-0.266,0.978,0.422,1.82,0.555,1.83,0.64,1.9,1.45,0.594,2.39,2.27,0.587,0.524
CCTAATTGGTCAAGGTCACACACGCTATAGGTAC,2.69,3.49,1.13,1.42,3.47,4.32,1.9,4.28,2.79,4.22,4.67,4.73,4.86,2.36,4.64,4.34,4.13,3.38
AGAATGAGGTTATAGGTAGATCAGGGAAGAAAGT,2.86,2.76,1.2,1.03,1.63,1.52,1.49,1.93,1.46,1.72,1.39,1.63,1.08,1.35,2.15,2.45,1.42,1.24
ACTAGTTGGTTAGCTGAGGTCACACACAATTCGG,0.671,2.34,0.586,0.524,3.15,5.03,2.31,4.59,1.66,3.06,4.12,3.62,3.42,1.62,3.95,4.7,5.36,3.78
CCTTGGAGGACAACAGGAGGTCAGAGCTGCCAGA,1.07,1.27,-1.18,-0.193,1.41,1.97,0.462,2.33,0.276,2.83,3.58,3.49,3.03,0.451,2.08,2.88,1.13,1.24
GGAACGAGGGCAAGTTGATAACAGAGTTTGATGG,3.17,2.87,0.0927,0.0422,0.807,0.857,0.526,0.565,-0.181,2.38,1.22,1.6,2.06,2.29,0.775,1.13,0.176,1.74
AGAACGAGGGCACGCTGAATTGATAGCAGAGTAG,4.42,4.08,0.656,0.0574,-0.00941,0.266,-0.373,0.746,-0.442,2.5,0.888,1.78,2.36,1.73,1.18,1.53,-0.215,0.542
TCTATTAGTTGAAGGGTAACCGACGAGTCCGTTT,2.52,0.636,0.556,0.761,1.56,1.03,0.714,1.09,1.6,0.96,0.751,0.464,0.398,1.95,0.736,0.32,0.529,1.44
AGAATGAGGTTAAGATCAGGGCAACAGAATACAT,2.97,3.28,1.36,0.923,1.05,2.34,0.694,2.78,0.44,2.45,2.23,3.86,1.76,1.17,2.78,3.57,1.44,0.984
GCTCGGAGGACAAGGTCAGAGCGTTGTCCGTAGA,-0.242,0.658,-1.14,-1.68,0.169,1.68,-0.131,2.07,-0.539,3.4,2.97,3.26,3.69,0.33,2.43,2.89,1.25,0.555
TCATATAGGAAAAGGTGAAAGTCGAACGATATGA,1.88,1.52,1.28,0.696,0.985,0.902,-0.139,1.54,0.581,1.93,1.17,1.38,1.12,1.03,1.86,0.964,-0.616,0.135
AGAACGAGGGCACGCTGAGGTGATAGCAGAGTAG,4.07,4.06,1.26,0.179,0.573,0.989,-0.0676,1.66,-0.189,2.66,1.66,2.8,2.65,1.51,1.77,3.45,1.21,1.04
ATCTCTAGGTAACAAGTTCAGTTAAAGAGAGGAC,2.97,2.91,1.33,1.39,1.31,1.79,1.75,0.869,1.39,1.71,1.9,1.37,1.45,0.748,0.837,1.73,1.16,2.34
CCGAATGGGGCAAGGTTACCATAACGCACAGCCA,0.946,1.17,-0.387,-0.659,0.548,0.288,-0.323,0.909,-0.0739,1.75,1.24,1.05,1.37,0.000118,1.39,1.26,0.404,0.214
ATCTCTAGGAAAAGTTCAGTGAAAGATCGATAGA,-0.273,0.00412,1.12,0.44,0.701,1.43,1.46,0.476,1.52,2.17,2.13,1.53,1.87,1.03,0.695,0.532,-0.316,1.66
